Screening results from PubChem BioAssay.
The sample as a whole holds a higher share of hits than the screen did.
HDAC3 inhib – HDAC3 deacetylase inhibitors, primary screen, biochemical, fluorescence, cell-free homogeneous; Histone deacetylase 3 (Homo sapiens), O15379; recombinant HDAC3, fluorogenic peptide/trypsin coupled; inhibition, % at 8.3 µM; 320,000 compounds, 0.15% hits; AID 2718, 2010; in the data active = inhibition above about 26%, passing the limit was not always enough; inconclusive = no clear call, values can overlap the other calls
Target sequence (O15379 whole entry, looked up): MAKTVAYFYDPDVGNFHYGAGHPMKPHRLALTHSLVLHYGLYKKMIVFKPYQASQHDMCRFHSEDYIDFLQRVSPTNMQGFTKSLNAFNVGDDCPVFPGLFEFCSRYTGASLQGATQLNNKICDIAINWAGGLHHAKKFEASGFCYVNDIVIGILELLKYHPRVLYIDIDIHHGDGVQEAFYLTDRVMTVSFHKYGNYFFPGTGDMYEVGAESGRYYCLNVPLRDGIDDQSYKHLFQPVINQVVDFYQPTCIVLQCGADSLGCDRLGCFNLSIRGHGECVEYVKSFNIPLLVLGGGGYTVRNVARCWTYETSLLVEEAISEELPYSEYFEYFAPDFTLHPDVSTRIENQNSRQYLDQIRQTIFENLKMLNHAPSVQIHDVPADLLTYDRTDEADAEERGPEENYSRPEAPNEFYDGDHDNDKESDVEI
NPR1 activator – GC-A stimulated cGMP production enhancers – HEK293 GC-A cells, cGMP TR-FRET, EC30 ANP, primary screen | activation, % at 10 µM | AID 1671463, 2021 | Atrial natriuretic peptide receptor 1 (Homo sapiens), P16066 | 370,000 compounds, 0.14% hits | 0% at EC30 ANP, 100% saturating ANP; in the data active = activation above about 40%
GC-B act – human GC-B receptor activators, primary screen, HEK293 GC-B cells, cGMP TR-FRET, EC30 CNP; activation, % at 10 µM; Atrial natriuretic peptide receptor 2 (Homo sapiens), P20594; 0% at EC30 CNP, 100% saturating CNP; 370,000 compounds, 0.11% hits;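 active = activation at 10 µM reaching about 35% in either raw or pattern-adjusted values, limit read from the data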
ALR H2O2 inh – inhibitors of human ALR sulfhydryl oxidase, primary screen, biochemical, H2O2 detection, HRP-luminol luminescence, single point; FAD-linked sulfhydryl oxidase ALR (Homo sapiens), P55789; purified ALR, DTT oxidation; inhibition, % (no concentration beside the values); 290,000 compounds, 3.8% hits;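 active = mean replicate inhibition above about 79%, with every replicate also reaching it, limit read from the data; inconclusive = only one of the two criteria met; inactive = mean below limit and not every replicate reaching it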
The depositor's hits bear a star; ? = inconclusive; / = not tested or not shown.

SMILES	HDAC3 inhib	NPR1 activator	GC-B act	ALR H2O2 inh
Oc1ccccc1CNc1cnc2ccccc2c1	-7	-3	1	86*
Cc1cc(NS(=O)(=O)c2ccc(NC(=O)CSc3nc4ncc(Br)cc4[nH]3)cc2)nc(C)n1	0	1	0	99*
Cc1ccc(SCC(=O)OCc2csc(CC(=O)Nc3ccccc3C)n2)cc1C	3	2	4	99*
CN(C)c1ccc(C2OC(=O)C3(CCCC3)C(=O)C2(C)C)cc1 (centres undefined)	-1	-2	2	94*
Cc1ccc(N2C(=O)CSC2c2cccnc2)c(Cl)c1 (centres undefined)	-1	-3	-1	/
CCN(CC)c1nc(-c2ccccn2)nc(-c2ccccc2)c1C#N	2	2	-2	0
CCOC(=O)N1CCN(C(=O)CSCc2nc(-c3ccccc3C)oc2C)CC1	5	-8	1	99*
O=c1c(-c2cc3ccccc3o2)[n+]([O-])c2ccccc2n1OCc1ccccn1	5	-2	-3	6
COC(=O)C1=C(C)N(Cc2cccc(C(F)(F)F)c2)C(=NCc2cc(OC)c(OC)c(OC)c2)NC1c1ccccc1 (centres undefined)	/	-20	-19	/
COc1ccc(-c2ccc(-c3nc4ccc(C)cn4c3NC3CCCCC3)cc2OC)cc1	-4	17	2	4
O=C(Nc1ccc(F)c(Cl)c1)C1Cc2c(-c3ccc4c(c3)OCO4)ccnc2O1 (centres undefined)	/	10	16	/
CN(Cc1ccccc1)C(=O)OCc1cn(Cc2cccc(F)c2)nn1	/	-4	1	/
COc1ccccc1N1CCN(S(=O)(=O)c2c(C)[nH]c(=O)[nH]c2=O)CC1	-8	-6	3	97*
Cc1ccccc1NN=Nc1nc2c([nH]1)c(=O)n(C)c(=O)n2C	-1	2	-4	/
CCOC(=O)c1cnc2c(c(C)nn2C)c1Oc1cc(Cl)cc(Cl)c1	9	-2	-10	-3
O=c1c2ccccc2nc(SCc2nc3ccccc3s2)n1Cc1ccco1	-1	1	2	87*
COc1ccc(-c2nc3ccccc3n2Cc2ccccc2)cc1	2	37	39*	/
CN(NC(=O)NN)c1ncc(C(F)(F)F)cc1Cl	4	0	5	-15
O=C(N/N=C/c1ccc(F)cc1)c1cc[n+]([O-])cc1	-5	-3	1	-3
C/C(=N/NS(=O)(=O)c1ccc(Br)cc1)c1ccc(C)o1	2	-4	3	98*
O=C(Nc1cccc(-c2cn3ccsc3n2)c1)c1ccccc1	-9	2	2	91*
COc1ccc(OCC(=O)Nc2ccc(S(=O)(=O)Nc3cc(C)on3)cc2)cc1	/	2	-1	/
CC(=Cc1ccccc1)C=C1SC(=S)N(CCCC(=O)Nc2ccc(C(=O)O)c(O)c2)C1=O	/	-3	2	/
COc1cccc(-c2nc(CS(=O)CC(=O)NCc3ccccc3Cl)c(C)o2)c1 (centres undefined)	3	2	2	99*
O=C1CCC(C(=O)Nc2ccccc2N2CCCC2)=NN1	3	3	-5	85*
SMILES	HDAC3 inhib	NPR1 activator	GC-B act	ALR H2O2 inh
COc1ccc(N2CCN(C(=O)c3c(C)nn(-c4ccccc4)c3C)CC2)cc1	1	-2	3	63
COCCCN1C(=O)C(=O)/C(=C(/O)c2ccc3c(c2)OCCO3)C1c1ccc(C(=O)OC)cc1 (centres undefined)	11	8	3	85*
C[n+]1c2n(c3ccccc31)N=C(c1ccc(Br)cc1)CS2	11	3	2	99*
Cc1ccc(C(=O)NCCSCc2ccc(Cl)cc2Cl)cc1[N+](=O)[O-]	4	-2	-7	89*
Cc1cc(=O)[nH]c(SCC(=O)Nc2ccc(C(=O)O)cc2)n1	-12	0	3	99*
Oc1ccc(N2CCN(CC(O)c3ccccc3)CC2)cc1 (centres undefined)	1	-5	-1	99*
N/C(=N\N=C\c1ccc(O)cc1)c1nonc1N	7	2	-5	99*
Cc1c(C(=O)NCCSCc2cccc(C(F)(F)F)c2)cnn1-c1ccc(Cl)cc1	-2	-2	-10	5
COc1ccc(-c2cnc3c(NC=O)cc(-c4cc(OC)c(OC)c(OC)c4)cn23)cc1OC	/	29	39*	/
COc1ccc(OC)c(C(c2nnnn2C2CCCC2)N2CCN(c3ccccc3)CC2)c1 (centres undefined)	2	-8	-1	24
COc1cc(/C=N/NC(=O)c2ccncc2)ccc1O	16	-2	2	99*
CC(C)(C)n1nnnc1C(c1ccncc1)N1CCN(c2ccc(O)cc2)CC1 (centres undefined)	-2	3	3	98*
COc1ccc(Cn2nnnc2C(c2ccc3ncccc3c2)N2CCN(C3CCCCC3)CC2)cc1 (centres undefined)	-2	6	0	-10
Cc1ccc(COC(=O)c2cc(S(=O)(=O)N3CCOCC3)ccc2C)cc1	9	3	5	-5
COc1ccc(OC)c(CN2C(=O)CCCC2(C)c2nnnn2C2CCCC2)c1 (centres undefined)	/	-4	-1	/
CCC(=NCc1ccco1)c1c(C(F)(F)F)[nH]n(-c2nc3ccccc3s2)c1=O	7	2	2	86*
O=C(O)CCCn1c(O)c(C=C2N=c3ccccc3=N2)sc1=S	7	-5	-7	0
CCCCN(C)CCNC(=O)C1CCN(S(=O)(=O)c2cccc3nsnc23)CC1	2	2	3	-5
CCN(CC)CCn1c2c(c(SCC(=O)Nc3cc(C)ccc3C)nc1=O)CCC2	-2	-3	-9	-10
CCOc1ccc(-n2c(SCC(=O)c3ccc4ccccc4c3)nnc2-c2ccc(OC)cc2)cc1	/	-2	0	/
N#C/C(=C\c1ccc(O)c([N+](=O)[O-])c1)C(=O)NCc1ccccc1	5	0	0	5
Clc1cnc(N/N=C/c2cccs2)c(Cl)c1	5	13	0	86*
CC(=O)OCCCCCCCCCCC[N+]1(C)CCCCC1	6	1	1	-3
Cc1ccc(C(=O)NC2CCCCN(Cc3ccc(Cl)cc3)C2=O)c(C)c1 (centres undefined)	/	0	-3	/
C/C=C/c1ccccc1OCCCN1CCC(C(O)(c2ccccc2)c2ccccc2)CC1	/	-14	-1	/
C[C@@H]1CN([C@H](C)CO)C(=O)CCCn2nncc2CO[C@@H]1CN(C)C(=O)Nc1ccc2c(c1)OCO2	/	-1	0	/
COc1ccc(-c2[nH]c(-c3ccc(C(=O)O)cc3)nc2-c2ccccc2)cc1	-339	-1	-3	99*
